# Rows were chosen to be rich in hits. Some 21% of all compounds tested hit in one or more screens of this group.
# TDP1 cell noCPT: qHTS for Inhibitors of human tyrosyl-DNA phosphodiesterase 1 (TDP1): qHTS in cells in absence of CPT. DT40 Tdp1-/- hTDP1 cells, no CPT, ATP luminescence, 48 h. Potency, µM (series often up to 46.2 µM), inactives show at the highest dose activity change, negative = growth inhibition, actives largely listed as inhibitors. 420,000 tested, 15% active; further: potency means the concentration at half of the fitted maximal effect; nearly all actives have a fitted effect of over 55% in size
#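 Chicken DT40 Tdp1-/- cells complemented with human TDP1, screened without camptothecin (DMSO vehicle only), 400 cells/well. Compounds pin-transferred, cells incubated at 37 °C for at least 48 hr. Growth read as ATP-dependent luminescence (CellTiter-Glo, 30 min at RT).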
# IL-1B inflam inh: blocks inflammasome-driven IL-1 beta release | activity change, % at 57.5 µM | 360,000 tested, 4.7% active | THP-1 LPS/ATP IL-1B secretion, AlphaLISA, 16 h; active compounds read low; in the data active means activity change below about -50%; inconclusive means mostly about -30% to -49%
#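 Secreted IL-1B measured by AlphaLISA bead assay after 16 h compound exposure of THP-1 cells; compounds (final up to 57.5 uM) added 1 h before LPS (250 ng/mL) and ATP (1.25 mM) stimulation; lower signal means less secretion.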
# Gal4-VP16 FLuc: Gal4-VP16 reporter inhibition counter-screen; Potency, µM (titrated, usually from 53.6 µM), inactives show top-dose activity, negative = inhibition, usual class: inhibitors; Drosophila S2 Gal4-VP16 UAS-luciferase, luminescence, 20 h; 310,000 tested, 3.5% active;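 further: Gal4-VP16 expression switched on by copper sulfate through the metallothionein promoter; potency means the concentration at half of the fitted maximal effect; nearly all actives have a fitted effect of over 50% in size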
# TDP1 cell CPT: DT40-hTDP1 cell growth loss with CPT; chicken DT40 Tdp1-/-;hTDP1 cells + 20 nM CPT, ATP luminescence, 48 h; Potency, µM (doses to about 46.2 µM), inactives show top-dose activity change, negative = growth inhibition, usual class: inhibitors; 420,000 tested, 12% active; AID 686979; further: potency means the concentration at half of the fitted maximal effect; nearly all actives have a fitted effect of over 55% in size
#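 Chicken DT40 Tdp1-/- cells stably complemented with human TDP1 were seeded at 400 cells/well in medium containing 20 nM camptothecin, exposed to pin-transferred compounds, and grown at 37 °C for at least 48 hr. Viability was read as ATP luminescence.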
# RORgamma inh: ROR gamma (mouse) transcription inhibition. P51450. Drosophila S2 Gal4-RORgamma UAS-luciferase reporter, 20 h. Potency, µM (top dose mostly 53.6 µM), without a hit: at the top dose activity change, negative = inhibition, hits mostly inhibitors. 310,000 tested, 5.4% active; further: potency means the concentration at half of the fitted maximal effect; nearly all actives have a fitted effect of over 60% in size
# Target sequence (P51450 whole entry, looked up, the tested form may be a part): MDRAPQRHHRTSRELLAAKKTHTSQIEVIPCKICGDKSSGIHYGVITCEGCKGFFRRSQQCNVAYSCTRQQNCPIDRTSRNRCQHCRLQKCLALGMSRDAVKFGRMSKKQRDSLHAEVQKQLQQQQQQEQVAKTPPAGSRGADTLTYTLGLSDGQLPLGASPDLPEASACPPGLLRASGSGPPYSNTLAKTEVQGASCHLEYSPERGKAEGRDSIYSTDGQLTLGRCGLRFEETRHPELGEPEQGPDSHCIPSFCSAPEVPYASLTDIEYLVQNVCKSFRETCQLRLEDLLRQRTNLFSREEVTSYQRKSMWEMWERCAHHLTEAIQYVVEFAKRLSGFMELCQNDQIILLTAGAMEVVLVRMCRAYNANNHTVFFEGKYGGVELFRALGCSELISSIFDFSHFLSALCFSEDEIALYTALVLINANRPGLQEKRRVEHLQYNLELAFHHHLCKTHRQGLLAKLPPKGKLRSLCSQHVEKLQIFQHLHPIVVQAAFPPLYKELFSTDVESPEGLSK
#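 Using a luciferase readout, inhibitors were identified by reduced reporter activity in Drosophila cells coexpressing a copper-inducible Gal4–ROR gamma fusion and UAS-driven Photinus luciferase, incubated 20 hr after 700 uM copper sulfate.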
# ELG1 DNA repair: ELG1-dependent DNA repair inhibition. HEK293T ELG1-luciferase reporter, luminescence, 16 h; DNA damage induced by 5-fluorouridine. Potency, µM (top dose mostly 46.1 µM), inactives show at the highest dose activity change, negative = inhibition, actives largely listed as inhibitors. 330,000 tested, 2.3% active; further: potency means the concentration at half of the fitted maximal effect; nearly all actives have a fitted effect of over 55% in size
#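 Overnight (16 hr) co-exposure of 2,000 cells/well to 5-fluorouridine and compound at 37 °C preceded detection. Luciferase was quantified via ONE-Glo luminescence; loss of signal denotes inhibition.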
# * marks the source's active call; other numbers are inactive results; u = inconclusive; x = no result given; [ ] = another dose, or the depositor's remark. Unless noted, the call rests on the fitted dose curve; in most records, active means well fitted curve in the direction sought with a large enough effect; inconclusive means small, poorly fitted or top-dose-only effect, or another doubt; inactive means no such curve, though single readings can be large; an effect the other way counts as inactive or inconclusive. On the % scale 0 is the no-effect control and ±100 the full control effect.
SMILES,TDP1 cell noCPT,IL-1B inflam inh,Gal4-VP16 FLuc,TDP1 cell CPT,RORgamma inh,ELG1 DNA repair
CCNC(=O)C1(C)CCN(C(=O)CCc2ccccc2)C1 (stereo not given),-21.6%,5.5,x,-5.9%,x,x
CCOC(=O)N/N=C1/C[C@@H](O)[C@@H](O)[C@@H]2[C@H]3C(=O)N(c4ccc(F)cc4F)C(=O)[C@@H]3CC[C@H]12,x,x,2.1%[10 µM],x,-5.4%[10 µM],x
C=C(C)CC1(NC(C)c2ccccc2)CCCCC1 (stereo not given),u,11.5,-17.3%,23.1µM*,-19.7%,-2.7%
COc1ccccc1NC(=O)Cn1nnc(-c2ccccc2NC(=O)c2cccs2)n1,20.6µM*,-15.6,2.2%,u,-17.6%,u
Nc1ccc(C(=O)c2cccs2)cn1,3.8%,-5.2,7.9%,-0.8%,27.2%,u
COc1ccc(Oc2ncc3nc(-c4cc(F)cc(F)c4)c(=O)n(CCC#N)c3n2)cc1,u,x,10.3%,-26.1%,6.6%,x
C=C1CCC[C@]2(C)C[C@H]3OC(=O)C(CNCC(OC)OC)[C@H]3CC12 (stereo not given in full),18.4µM*,-78.4*,-15.3%,u,2.6%,-2.3%
Cc1ccc(Cn2ccnc2SCC(=O)Nc2ccc3c(c2)OCCO3)cc1,-7.0%,x,x,-12.5%,x,x
Cc1c(C(=O)N/N=C/c2c(O)ccc3ccccc23)nnn1-c1nonc1N,3.66µM*,139.0,7.08µM*,5.8µM*,4.47µM*,u
CC1Cc2ccccc2N1C(=S)Nc1ccc(S(N)(=O)=O)cc1 (stereo not given),u,-11.5,10.4%,u,27.8%,-23.3%
CCNC(=S)Nc1ccc(Cl)cc1,-34.3%,15.9,-83.0%,-16.7%,8.91µM*,10.1%
CCN1CCN(C(c2ccccc2)c2sc3nc(C)nn3c2O)CC1 (stereo not given),9.1%,9.9,7.5%,10.8%,-15.9%,-6.9%
CCOC(=O)C1(CCOc2ccccc2)CCN(Cc2ccc(F)c(OC)c2)CC1,6.51µM*,-88.5*,-21.7%,u,u,-21.9%
COCc1c(C#N)c(NCc2cc(OC)c(OC)c(OC)c2)nc(C)c1[N+](=O)[O-],20.6µM*,-24.9,u,18.4µM*,u,16.4µM*
Cc1ccccc1NC(=O)CSc1ccc(-c2cccs2)nn1,23.1µM*,x,x,u,x,x
COCC(=O)N1CCC[C@@]2(CCN(C(=O)Nc3cccc(C#N)c3)C2)C1,-1.9%,x,-11.6%,14.8%,3.8%,x
Cc1c(C(=O)N(Cc2ccc(N(C)C)cc2)CC2CCCO2)oc2ccc(Cl)cc12 (stereo not given),20.6µM*,x,x,16.4µM*,x,x
CN1CCCC(n2nc(Cc3ccc(Cl)cc3)c3ccccc3c2=O)CC1 (stereo not given),20.6µM*,u,10.9%,13µM*,-3.1%,x
O=C(CSc1nccn1-c1cccc(Cl)c1)Nc1ccc2c(c1)OCO2,-24.8%,x,x,u,x,x
CC(C)[C@H](NC(=O)OC(C)(C)C)c1nnc(S(=O)(=O)Cc2c(F)cccc2Cl)o1,1.64µM*,u,5.01µM*,1.16µM*,4.47µM*,-4.5%
O=C(CSc1ncccn1)NC(=O)NC1CCCC1,4.1%,3.5,x,-1.0%,x,x
CCOc1ccc2nc(NC(=O)C(CCSC)NS(=O)(=O)c3cccs3)sc2c1 (stereo not given),u,u,-0.6%,u,-40.7%,u
CN(Cc1cn(C)nc1-c1ccc(Oc2ccccc2)cc1)Cc1cnc2ccccn12,20.6µM*,-5.5,u,u,10µM*,u
CC(C)(C)OC(=O)N1CCN(c2ccc(NC(=O)c3ccco3)cc2)CC1,16.4µM*,-1.9,-5.4%,18.4µM*,7.2%,u
CC(C)(CCc1ccccn1)C(=O)C(CCc1ccccn1)CCc1ccccn1,u,-55.3*,x,u,x,x
SMILES,TDP1 cell noCPT,IL-1B inflam inh,Gal4-VP16 FLuc,TDP1 cell CPT,RORgamma inh,ELG1 DNA repair
CCc1nc2cc(C(=O)N3CCC[C@H]3C(=O)OC)cc(NC(=O)c3ccccc3OC)c2n1C,-20.8%,x,x,18.5%[9.04 µM],x,x
COc1ccc(C#Cc2ccc(C3=CC(=O)CC(C)(C)C3=O)cc2)cc1,16.4µM*,-8.7,x,u,x,x
Cc1ccc(S(=O)(=O)N(C)c2ccc(C(=O)N3CCN(Cc4ccc5c(c4)OCO5)CC3)cc2)cc1,20.6µM*,-72.7*,u,u,-22.2%,6.51µM*
O=C1C2CCCCN2C(=O)N1CCCCN1CCN(c2cccc(Cl)c2)CC1 (stereo not given),u,3.2,-4.2%,-25.6%,-17.7%,u
CC(C)(C)C(=O)N1CCN(c2ccc([N+](=O)[O-])cc2Cl)CC1,u,-9.0,x,u,x,x
COc1cccc(NC(=S)N2c3ccccc3CC2C)c1 (stereo not given),6.1%,12.3,u,-23.6%,22.4µM*,-1.5%
COc1ccc(C)cc1NC(=O)Nc1ccc(Br)cn1,3.0%,35.9,5.3%,-2.1%,10µM*,0.1%
CN(C)c1ccc(CN(CC2CCCO2)C(=O)c2cc3ccccc3o2)cc1 (stereo not given),u,-23.1,x,18.4µM*,x,1.2%
COc1ccc(Cl)cc1Nc1nc(-c2sc(NC(=O)c3ccccc3)nc2C)cs1,x,x,-5.8%,x,-3.1%,-23.4%
CS(=O)(=O)NCC(c1ccco1)N1CCN(c2ccccc2)CC1 (stereo not given),-15.6%,x,x,-12.0%,x,x
C/C(=N\NC(=O)c1cccc(O)c1)c1ccc(NC(=O)Cc2ccccc2)cc1,-12.3%,23.5,21.4%,-21.2%,31.5%,u
CC(C)Oc1ccccc1OCCCOc1cccc2cccnc12,20.6µM*,u,-27.5%,u,14.1µM*,u
CC(=O)Oc1ccc(C(=O)Cc2ccccn2)c(O)c1,-6.6%,-1.6,u,-0.1%,0.8%,u
COc1ccc(OC)c(C2NC(=O)NC(C)=C2C(=O)Nc2cc(C)cc(C)c2)c1 (stereo not given),-11.2%,x,x,-2.8%,x,x
C[C@]12c3[nH]c4ccc(Cl)cc4c3CCN1C(=O)[C@@H](CC(=O)NCC13CC4CC(CC(C4)C1)C3)C[C@@H]2C(=O)N1CCCCC1,16.4µM*,-60.2*,x,16.4µM*,x,u
CC(C)(C)N(Cc1ccccc1)C(=O)COC(=O)C1CC1,-20.8%,-12.8,x,-6.1%,x,-7.0%
Cc1c(Cl)cccc1NC(=S)N(CCN(C)C)C(C)c1ccccn1 (stereo not given),0.4%,-15.8,u,-11.7%,12.6µM*,4.6%

# High-throughput results: PubChem, National Center for Advancing Translational Sciences (NCATS)
